From PubChem
This excerpt belongs to a sample that is enriched for hits.
ARNT TACC3 PPI: disruptors of human ARNT/TACC3 interaction. AlphaScreen His-ARNT PAS-B/GST-TACC3 binding, luminescence; TACC3 fragment carries E629A point mutation. Q9Y6A5. inhibition, % at 9.99 µM. 0.66% of 390,000 active;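 active means mean inhibition of replicates at least 50% and at least half of replicates each reaching 50%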;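 further: 0% = complete ARNT plus TACC3 wells and 100% = ARNT alone without TACC3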
ALR H2O2 inh: blocks human ALR sulfhydryl oxidase activity. AID 485317. purified ALR, DTT oxidation, H2O2 HRP-luminol luminescence. P55789. 3.8% of 290,000 active. inhibition, % (test concentration not listed);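 active means mean replicate inhibition above about 79%, with every replicate also reaching it, limit read from the data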
PDI turbidity: blocks human protein disulfide isomerase activity. P07237. PDI insulin aggregation turbidity, A650, 90 min. inhibition, % at 10 µM. 0.052% of 350,000 active;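 active means mean inhibition across replicates of 30% or more, whatever share of single replicates reach that level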
CendR NRP1 mod: NRP-1/CendR interaction modulation; AID 602438; FAM-RPARPAR peptide binding to NRP-1, fluorescence polarization; inhibition, % at 25 µM; 0.85% of 360,000 active;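 active means inhibition or corrected inhibition above about 18%, plus a signal ratio from 0.5 to 1.5, limit read from the data, passing the limit was not always enough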
PglD DTNB: blocks C. jejuni PglD acetyltransferase activity; 0.098% of 360,000 active; AID 602405; purified PglD enzyme, DTNB colorimetric CoA detection; inhibition, % at 12.5 µM; in the data active means inhibition above about 16%, passing the limit was not always enough
ERp5 block: ERp5 (human) disulfide isomerase inhibition | 0.05% of 350,000 active | AID 651711 | ERp5 insulin aggregation, absorbance 650 nm, 90 min | inhibition, % at 9.99 µM;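 active means mean replicate inhibition above about 25%, with every replicate also reaching it, limit read from the data, passing the limit was not always enough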
Target sequence (Q15084 whole entry, looked up): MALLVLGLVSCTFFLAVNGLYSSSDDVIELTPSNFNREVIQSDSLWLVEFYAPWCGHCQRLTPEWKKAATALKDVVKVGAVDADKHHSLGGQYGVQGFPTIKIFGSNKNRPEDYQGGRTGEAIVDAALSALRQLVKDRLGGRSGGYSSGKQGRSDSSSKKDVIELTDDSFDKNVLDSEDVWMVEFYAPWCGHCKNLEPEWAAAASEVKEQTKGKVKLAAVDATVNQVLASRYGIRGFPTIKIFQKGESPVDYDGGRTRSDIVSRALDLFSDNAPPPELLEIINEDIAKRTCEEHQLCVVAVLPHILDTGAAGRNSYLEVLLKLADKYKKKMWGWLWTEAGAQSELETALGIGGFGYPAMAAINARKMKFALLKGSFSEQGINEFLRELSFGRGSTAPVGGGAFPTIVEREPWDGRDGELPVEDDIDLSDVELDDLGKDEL
* marks the source's active call; other numbers are inactive results; . = not tested or not shown; + = active, no number.

SMILES	ARNT TACC3 PPI	ALR H2O2 inh	PDI turbidity	CendR NRP1 mod	PglD DTNB	ERp5 block
Cc1cccc2nc(-c3ccco3)c(Nc3ccc4c(c3)OCO4)n12	5	99*	6	5	2	-2
O=[N+]([O-])c1cc([N+](=O)[O-])c2cccnc2c1Oc1ccccc1O	31	0	6	-17	-4	-2
COc1ccccc1C#Cc1cnc2c(c1)C(=O)N([C@H](C)CO)C[C@H](C)[C@@H](CN(C)C(=O)CC1CC1)O2	-1	.	.	.	0	-1
O=S(=O)(N[C@H]1CC[C@H](CCn2cc(C3(O)CCCC3)nn2)O[C@@H]1CO)c1ccc(Cl)cc1	-4	.	.	.	0	0
COCC(=O)Nc1ccc2c(c1)C(=O)N(C)C[C@@H](OC)[C@H](C)CN(C(=O)Cc1cccnc1)[C@H](C)CO2	1	.	.	.	2	7
C[C@@H]1CN([C@@H](C)CO)S(=O)(=O)c2ccc(C3=CCCC3)cc2O[C@H]1CN(C)C(=O)Cc1ccncc1	0	.	.	.	-3	5
Cn1c(C(=O)N2CCCC(Nc3ccc(F)cc3)C2)cc2ccccc21 (stereo unspecified)	2	41	11	3	5	6
CCS(=O)(=O)Nc1ccc2c(c1)C(=O)N(C)[C@@H]1CC[C@@H](CC(=O)OC)O[C@H]1CO2	.	.	.	.	4	0
C[C@@H]1CN([C@@H](C)CO)C(=O)Cc2cc(NC(=O)Nc3ccc(F)cc3)ccc2O[C@H]1CN(C)C(=O)Nc1ccccc1	1	.	.	.	1	-1
CCOC(=O)C(Sc1nn(C)c(=S)s1)C(C)=O (stereo unspecified)	-11	94*	-6	-4	-3	.
CCOc1ccc(C(=O)NC2CCN(C(=S)Nc3ccccc3C)CC2)cc1	-11	-7	-2	-3	.	-5
C[C@H](CO)N1C[C@H](C)[C@H](CN(C)S(=O)(=O)c2ccccc2)Oc2ccc(NC(=O)CCC(F)(F)F)cc2C1=O	-15	.	.	.	-1	-3
COCC(=O)Nc1ccc2c(c1)C(=O)N(C)[C@@H]1CC[C@@H](CC(=O)NC3CCCC3)O[C@@H]1CO2	3	.	.	.	2	.
CC=Cc1ccc2n(c1=O)C[C@@H]1[C@@H](CO)[C@H](C(=O)Nc3ccccc3)N(CC3CC3)[C@H]21 (mixture of isomers)	4	.	.	.	1	3
CCNC(=O)C[C@@H]1C=C[C@H](NS(=O)(=O)c2ccc(C)cc2)[C@@H](CO)O1	-10	.	.	.	-1	1
COc1cccc(-c2nc(CS(=O)(=O)CC(=O)NCCCN3C(C)CCCC3C)c(C)o2)c1 (stereo unspecified)	11	11	-7	13	.	11
C[C@H](CO)N1C[C@H](C)[C@@H](CN(C)C(=O)c2ccncc2)OCCCC[C@H](C)Oc2ccc(NC(=O)Cc3ccccc3)cc2C1=O	+	.	.	.	-1	-1
Cc1ccc(Nc2c(-c3ccc(N4CCOCC4)cc3)nc3cnccn23)cc1	8	99*	-3	-6	0	-6
O=C(CSc1nc2ccccc2s1)N1CCN(C(=O)c2ccco2)CC1	-15	99*	-1	-5	5	.
COc1cc(/C=N/NC(=O)CC2(C)OCCO2)cc(Br)c1O	-1	71	3	2	.	.
Cc1ccc(C(=O)NCCCc2ccccc2)c(C)c1	-10	-16	-1	22*	.	-4
CCOc1ccc(-c2nc(CSc3nncs3)cs2)cc1OC	1	94*	2	0	5	.
Cc1ccc(NCc2nnc(SCC(=O)OC3CCCCC3)o2)c(C)c1	-3	98*	-1	-11	-6	.
C[C@H](CO)N1C[C@H](C)[C@H](CN(C)C(=O)c2ccncc2)OCCCC[C@H](C)Oc2ccc(NS(=O)(=O)c3ccc(F)cc3)cc2C1=O	-6	.	.	.	5	2
COc1ccc2c(c1)c(=O)c(C(=O)c1ccccc1)cn2Cc1ccccc1	4	-13	.	-10	-1	-1
SMILES	ARNT TACC3 PPI	ALR H2O2 inh	PDI turbidity	CendR NRP1 mod	PglD DTNB	ERp5 block
Clc1ccc(/C=C/c2ncc3ccccn23)cc1	-8	99*	-9	-39	.	3
O=C(NN=Cc1cc(Br)c(O)c(Br)c1)c1ccccc1NS(=O)(=O)c1cccs1	2	89*	14	-101	6	-1
CC(=O)N1CCN(c2ccc(NCc3ccc(F)cc3)cc2)CC1	8	99*	.	-7	-5	-1
CN(C)C(=O)c1cccc(-c2cccc(-c3nc(C(=O)N4CCOCC4)cc4c3[C@@H](CCO)N([S@](=O)C(C)(C)C)C4)c2)c1	29	.	.	.	-3	2
O=C(NCCc1ccccc1)c1cc(-c2ccccc2)c(N2CCOCC2)s1	.	5	.	-10	-4	-1
COc1ccccc1S(=O)(=O)N1CC[C@@H]2[C@H]1c1cc(-c3cccc(C#N)c3)ccc1N[C@@H]2CO	11	.	.	.	0	.
CC#CCN(Cc1ccco1)C(=O)C1CCC(=O)N(Cc2ccccc2F)C1 (stereo unspecified)	-2	-3	-17	23*	0	2
CCOc1cccc2cc(-c3csc(NC(=O)CCC(=O)NCCN4CCCCC4C)n3)c(=O)oc12 (stereo unspecified)	-8	99*	7	-4	0	6
CCn1c(SCC(=O)Nc2ccc(OC)cc2)nc2c(c1=O)SCC2	-8	45	-3	11	-3	4
S=C(Nc1ccc2nsnc2c1)NC1CCCCC1	25*	-16	8	23	.	5
Cc1ccc(OCC(=O)NNc2c3ccccc3nc3ccccc23)cc1	-4	96*	11	-5	.	6
COc1ccc([C@H]2CC(=O)C=C(c3cc(Cl)ccc3C)C2)cc1	-7	4	3	2	-2	-2
Cc1ncc(CSCC(=O)Nc2cc(C(F)(F)F)ccc2Cl)c(CO)c1O	.	94*	-1	1	0	2
Cn1cnnc1SCC(=O)Nc1ccc(S(N)(=O)=O)cc1	-20	94*	1	-3	1	-2
Fc1ccccc1-c1nc(NCc2ccco2)c2ccccc2n1	.	5	-5	-4	.	-1
CCCc1cc(=O)[nH]c(Nc2ccc(O)cc2)n1	3	99*	6	-8	-1	.
CCCCc1ccc(-c2nc(N)n[nH]2)cc1	0	0	-9	-1	1	.
O=C(Nc1ccccc1Cl)NC1(C(=O)NCC2CCCO2)CCCCC1 (stereo unspecified)	-1	-1	8	9	-4	-1
CN1CCN(C(=O)C[C@@H]2C[C@H]3c4cc(NS(C)(=O)=O)ccc4O[C@H]3[C@H](CO)O2)CC1	-4	.	.	.	-2	-1
C[C@H]1CN([C@@H](C)CO)C(=O)c2cc(NC(=O)C3CC3)ccc2O[C@H]1CN(C)S(=O)(=O)c1cn(C)cn1	-12	.	.	.	-3	-3
Cn1c(CO)cnc1SCc1ccc(Cl)cc1	-1	-4	1	-8	26*	.
Cn1c(=O)cc2c3c(c(N4CCCCC4)ccc31)C(=O)c1ccccc1-2	.	18	3	58*	3	-1
CCc1ccc(-c2cn(C3CCCCC3)c(=S)[nH]2)cc1	-3	97*	-1	-11	.	2
Nc1c(S(=O)(=O)c2ccccc2)c2nc3ccccc3nc2n1C1CC1	-7	99*	-1	-4	.	6
